# Source: PubChem BioAssay (NCATS)
# Values without a mark were called inactive. Records with an inconclusive call do not appear. Where a call stands in place of a potency, no number is given. Activity calls are given as the source filed them. Calls follow the shape of the dose curve; as a rule, active = well fitted curve in the direction sought with a large enough effect; inconclusive = small, poorly fitted or top-dose-only effect, or another doubt; inactive = no such curve, though single readings can be large; an effect the other way counts as inactive or inconclusive.
# Legend:
# [1] = target: Cytochrome P450 2D6 (Homo sapiens) (UniProt P10635); assay: qHTS for inhibitors of CYP2D6 against the NCATS DSHEA and TCM libraries (AID 1919972); conditions: CYP2D6 enzymatic inhibition, luminescence qHTS; series mostly up to 34.1 µM
# Cytochrome P450 2D6 (Homo sapiens), sequence (P10635 whole entry, looked up): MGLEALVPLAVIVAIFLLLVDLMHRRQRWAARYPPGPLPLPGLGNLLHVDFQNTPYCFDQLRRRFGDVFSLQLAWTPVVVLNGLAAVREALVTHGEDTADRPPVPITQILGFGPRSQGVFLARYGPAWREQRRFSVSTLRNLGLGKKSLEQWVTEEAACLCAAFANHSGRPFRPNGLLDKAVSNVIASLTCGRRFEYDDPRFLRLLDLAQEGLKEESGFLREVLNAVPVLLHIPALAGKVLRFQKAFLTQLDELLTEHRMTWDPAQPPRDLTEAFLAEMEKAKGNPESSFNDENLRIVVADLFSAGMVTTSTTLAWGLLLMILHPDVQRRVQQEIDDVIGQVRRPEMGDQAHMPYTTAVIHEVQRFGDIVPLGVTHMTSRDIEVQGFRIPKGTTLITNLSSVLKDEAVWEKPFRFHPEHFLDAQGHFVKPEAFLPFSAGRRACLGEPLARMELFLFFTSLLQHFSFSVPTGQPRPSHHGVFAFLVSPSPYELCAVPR
# Method in brief: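 CYP2D6 enzyme with pro-luciferin substrate in manufacturer buffer (typically 100 mM KPO4), preincubated 15 min RT with substances (most at 19.5 nM upward); NADPH regeneration system (1x) started 30–45 min RT reaction; P450-Glo luminescence read after 30 min; quinidine as intraplate control.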
# [2] = target: Cytochrome P450 2C9 (Homo sapiens) (UniProt P11712); assay: qHTS for inhibitors of CYP2C9 against the NCATS DSHEA and TCM libraries (AID 1919973); conditions: recombinant CYP2C9 enzyme activity, luminescence; series mostly up to 34.1 µM; also: potency is read from the fitted curve at half-maximal effect
# Cytochrome P450 2C9 (Homo sapiens), sequence (P11712 whole entry, looked up, canonical isoform): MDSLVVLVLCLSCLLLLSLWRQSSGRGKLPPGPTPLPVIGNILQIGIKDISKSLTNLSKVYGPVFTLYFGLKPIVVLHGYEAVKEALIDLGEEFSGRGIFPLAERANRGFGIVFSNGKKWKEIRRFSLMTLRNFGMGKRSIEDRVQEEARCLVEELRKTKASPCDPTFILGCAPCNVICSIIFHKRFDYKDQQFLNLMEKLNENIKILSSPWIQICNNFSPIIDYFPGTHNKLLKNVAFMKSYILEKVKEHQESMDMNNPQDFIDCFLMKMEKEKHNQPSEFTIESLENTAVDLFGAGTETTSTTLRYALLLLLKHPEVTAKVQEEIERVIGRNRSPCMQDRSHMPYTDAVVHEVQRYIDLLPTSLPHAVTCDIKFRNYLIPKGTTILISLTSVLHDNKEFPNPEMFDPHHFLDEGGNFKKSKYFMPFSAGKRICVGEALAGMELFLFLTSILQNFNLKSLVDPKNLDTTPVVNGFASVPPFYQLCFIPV
# Method in brief: (§1)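 Concentration-response screening with isoform-matched pro-luciferin substrates. The CYP reaction was initiated by NADPH regenerating solution and ran 30-45 min in darkness at room temperature.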
# [3] = target: Cytochrome P450 2C19 (Homo sapiens) (UniProt P33261); assay: qHTS for inhibitors of CYP2C19 against the NCATS DSHEA and TCM libraries (AID 1919974); conditions: CYP2C19 enzyme inhibition, luminescence qHTS; series mostly up to 34.1 µM;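 also: luminescence from luciferin released by CYP2C19 oxidation of a pro-luciferin substrate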; also: potency is read from the fitted curve at half-maximal effect
# Cytochrome P450 2C19 (Homo sapiens), sequence (P33261 whole entry, looked up): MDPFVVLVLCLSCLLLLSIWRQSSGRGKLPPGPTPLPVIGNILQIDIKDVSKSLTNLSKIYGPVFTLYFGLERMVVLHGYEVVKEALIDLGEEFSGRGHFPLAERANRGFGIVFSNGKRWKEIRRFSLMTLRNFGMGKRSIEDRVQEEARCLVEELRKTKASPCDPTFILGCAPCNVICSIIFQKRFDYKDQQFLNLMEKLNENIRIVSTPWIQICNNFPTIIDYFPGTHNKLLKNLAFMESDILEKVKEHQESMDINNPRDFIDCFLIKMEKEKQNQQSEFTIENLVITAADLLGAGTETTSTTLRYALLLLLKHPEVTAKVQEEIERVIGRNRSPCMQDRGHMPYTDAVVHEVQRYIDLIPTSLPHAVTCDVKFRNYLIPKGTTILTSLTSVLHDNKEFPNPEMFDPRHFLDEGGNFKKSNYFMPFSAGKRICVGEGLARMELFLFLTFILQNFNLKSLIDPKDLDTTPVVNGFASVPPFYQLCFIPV
# Method in brief: as §1
# [4] = KB-3-1 P-gp reporter qHTS against the NCATS DSHEA and TCM libraries (AID 1919975); conditions: KB-3-1 parental cells, CellTiter-Glo luminescence viability, 72 h; series mostly up to 26.1 µM
# Method in brief: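 72 h exposure of KB-3-1 cells (DMEM, 10% FBS) to DSHEA/TCM samples, concentration-response; cell viability measured as CellTiter-Glo luminescence after 30 min at room temperature.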
# [5] = target: Cytochrome P450 1A2 (Homo sapiens) (UniProt P05177); assay: qHTS for inhibitors of CYPIA2 against the NCATS DSHEA and TCM libraries (AID 1919976); conditions: recombinant CYP1A2 enzyme activity, luminescence; series mostly up to 37 µM; also: potency is read from the fitted curve at half-maximal effect
# Cytochrome P450 1A2 (Homo sapiens), sequence (P05177 whole entry, looked up): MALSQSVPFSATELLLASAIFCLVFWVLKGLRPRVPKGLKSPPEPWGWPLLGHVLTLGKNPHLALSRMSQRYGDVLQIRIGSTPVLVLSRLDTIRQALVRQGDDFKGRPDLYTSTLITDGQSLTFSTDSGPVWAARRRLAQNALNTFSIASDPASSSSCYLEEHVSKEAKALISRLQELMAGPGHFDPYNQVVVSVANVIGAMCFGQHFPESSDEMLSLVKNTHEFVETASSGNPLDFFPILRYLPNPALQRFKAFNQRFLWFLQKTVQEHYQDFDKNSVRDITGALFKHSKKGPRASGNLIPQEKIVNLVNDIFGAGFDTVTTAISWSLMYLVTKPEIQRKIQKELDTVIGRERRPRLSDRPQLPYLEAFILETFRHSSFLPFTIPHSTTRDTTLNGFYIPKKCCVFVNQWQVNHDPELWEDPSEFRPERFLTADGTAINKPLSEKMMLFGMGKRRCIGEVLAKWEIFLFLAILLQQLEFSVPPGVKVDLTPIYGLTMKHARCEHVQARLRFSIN
# Method in brief: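 Enzyme and pro-luciferin substrate, or substrate alone as no-enzyme background, are pre-incubated with test samples for 15 min at room temperature. NADPH regeneration system (1x final) initiates a 30-45 min dark reaction; luciferase detection reagent follows before luminescence reading.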
# [6] = qHTS Counterscreen for compound interference against the NCATS DSHEA and TCM libraries (AID 1919978); conditions: firefly luciferase detection reagent interference, luminescence
# Method in brief: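 Read-out is luminescence after 30 min at RT with luciferin detection reagent. Before that, compounds (19.5 nM to 39.8 uM final) sat 15 min at RT with 1 uM D-luciferin or 100 mM potassium phosphate buffer. PTC124 served as intraplate control.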
# [7] = Dual reporter qHTS for agonist of Pregnane X Receptor (hPXR) against the NCATS DSHEA and TCM libraries: Fluorescence readout (AID 1920058); conditions: PXR dual reporter cells; series mostly up to 40 µM
# From the text: Assay Development and Screening Technology Laboratory (ADST)
# National Center for Advancing Translational Sciences (NCATS), Rockville, MD
# National Institute of Health (NIH), Bethesda, Maryland
# Dietary Supplements and Natural Products have minor oversight of their safety and efficacy. We assembled a collection of Dietary Supplements and Natural Products (DSNP) as well as Traditional Chinese Medicinal (TCM) Plant extracts, which were screened against an in vitro panel of assays, including a liver cytochrome p450 enzyme panel, CAR/PXR signaling pathways, and P-gp transporter assays, to assess their activity. This pipeline facilitated the interrogation of Natural Product-Drug Interaction (NaPDI) through prominent metabolizing pathways. In addition, we compared the activity profiles of the DSNP/TCM substances with those of an approved drug collection. Many of the approved drugs have well-annotated mechanisms of action (MOA) while the MOAs for most of the DSNP and TCM samples remain unknown. Based on the premise that compounds with similar activity profiles tend to share similar targets or MOA, we clustered the library activity profiles to identify overlap with the NCATS Pharmaceutical Collection to predict the MOAs of the DSNP/TCM substances. Overall, we highlight four significant bioactivity profiles (measured by p-values) as examples of this prediction. To assess broad cytotoxicity, we employed screening against a HepG2 cell line. In addition, transporter-mediated drug interactions are utilized in the characterization of DDIs using a P-glycoprotein (P-gp) assays. To profile potential P-gp activity, a differential cell viability was measured against two cell lines: a parental KB-3-1 human cervical adenocarcinoma cell line and the drug-resistant subline KB-8-5-11 that overexpresses P-gp.
# To this end, we profiled both collections for potential CAR and/or PXR activity, employing a previously published 1536-well qHTS assay.
# [1] Lee TD, et al. A High-Throughput Screen of a Library of Therapeutics Identifies Cytotoxic Substrates of P-glycoprotein. Mol Pharmacol. Nov 2019;96(5):629-640. doi:10.1124/mol.119.115964
# For PXR luciferase reporter gene assays, we used hPXR-LucHepG2cells provided by Dr. Taosheng Chen (Department of Chemical Biology and Therapeutics, St. Jude Children's Research Hospital). Cells were cultured in EMEM supplemented with 10% fetal bovine serum, 100U/mL penicillin and 100ug/mL streptomycin, and 500ug/mL of geneticin.
# PROTOCOL TABLE (as described by Inglese J, Shamu CE and Guy RK. 2007)
# SEQUENCE No. (e.g., 1, 2, 3, etc.); PARAMETER (e.g., Cells, Incubation, Reagent, etc.); VALUE; DESCRIPTION.
# 1; Cells; 5 uL; hPXR-LucHepG2; white solid-bottom Greiner plate. […]
# 8; Read; Fluorescence; ViewLux plate reader. […]
# 11; Read; Luminescence; ViewLux plate reader. […]
# [8] = target: Nuclear receptor subfamily 1 group I member 2 (Homo sapiens) (UniProt O75469); assay: Dual reporter qHTS for agonist of Pregnane X Receptor (hPXR) against the NCATS DSHEA and TCM libraries: Luminescence readout (AID 1920059); conditions: hPXR dual reporter cells, luciferase luminescence agonist; series mostly up to 40 µM
# Nuclear receptor subfamily 1 group I member 2 (Homo sapiens), sequence (O75469 whole entry, looked up): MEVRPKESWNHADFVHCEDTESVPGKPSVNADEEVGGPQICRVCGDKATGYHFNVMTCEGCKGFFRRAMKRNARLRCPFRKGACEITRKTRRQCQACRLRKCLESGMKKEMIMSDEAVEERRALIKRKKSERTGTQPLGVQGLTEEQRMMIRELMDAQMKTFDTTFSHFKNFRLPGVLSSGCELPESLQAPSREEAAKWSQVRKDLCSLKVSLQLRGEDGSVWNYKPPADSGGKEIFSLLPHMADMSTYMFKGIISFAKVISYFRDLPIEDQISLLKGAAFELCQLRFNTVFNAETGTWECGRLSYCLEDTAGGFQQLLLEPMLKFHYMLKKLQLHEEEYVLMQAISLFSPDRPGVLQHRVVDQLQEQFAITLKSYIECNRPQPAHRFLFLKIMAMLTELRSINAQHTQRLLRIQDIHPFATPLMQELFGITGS
# Method in brief: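 hPXR-LucHepG2 cells in phenol red-free DMEM with 5% charcoal-stripped FBS, 2000 cells/well, attached 5 h, then exposed 24 h at 37C to compounds; rifampicin as positive agonist control (2.8 nM–92 uM). Luciferase luminescence read.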
# [9] = target: Nuclear receptor subfamily 1 group I member 2 (Homo sapiens) (UniProt O75469); assay: Dual reporter qHTS for antagonist of Pregnane X Receptor (hPXR) against the NCATS DSHEA and TCM libraries: Luminescence Readout (AID 1920060); conditions: hPXR dual reporter cells, luciferase luminescence, antagonist mode; series mostly up to 40 µM;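 also: HepG2 cells carrying hPXR luciferase reporter stimulated with rifampicin at 2 µM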
# Method in brief: (§2)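 In antagonist mode, 2 uM rifampicin was added to hPXR-Luc HepG2 cells alongside test substances, incubated 24 h at 37 C; luminescence gave reporter activity, and CellTiter-Fluor fluorescence (405/540 nm) gave viability.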
# [10] = Dual reporter qHTS for antagonist of Pregnane X Receptor (hPXR) against the NCATS DSHEA and TCM libraries: Fluorescence Readout (AID 1920061); conditions: PXR dual reporter cells, antagonist mode; series mostly up to 40 µM
# Method in brief: as §2
SMILES,outcome [1],Potency [2],Potency [3],outcome [4],Potency [5],max response [6] [%],outcome [7],outcome [8],outcome [9],outcome [10]
C=C1[C@H]2CC[C@H](C(=O)O)[C@@]23CC[C@H](C3)C1(C)C,inactive,inactive,inactive,inactive,inactive,1.56,inactive,inactive,inactive,inactive
CC(=O)C1=C(O)C=C2Oc3c(C(C)=O)c(O)c(C)c(O)c3[C@]2(C)C1=O,,4.47 µM (active),3.98 µM (active),inactive,7.94 µM (active),-5.05,inactive,,inactive,inactive
CCCCCCCCCC(=O)O,inactive,inactive,inactive,inactive,inactive,-0.481,inactive,inactive,inactive,inactive
O=C(O)CC(O)(CC(=O)O)C(=O)O,inactive,inactive,inactive,inactive,inactive,-0.506,inactive,inactive,,inactive
